Source: PubChem BioAssay
Shown is part of a subset that was picked to be rich in hits.
Tgondii IFNg = T. gondii growth inhibition under IFN-gamma; activity change, negative = inhibition, % (test concentration not listed); Toxoplasma gondii growth in IFN-gamma-treated host cells; active compounds read low; hit rate 3.8% among 69,000; in the data active means activity change below about -70%, passing the limit was not always enough;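 further: host cells are HeLa cells infected with Toxoplasma gondii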
Numbers stand for hits; – = inactive; ! = not confirmed by another sample.

SMILES	Tgondii IFNg
CN(C)c1cccc(C2CCCNC2)n1 (configuration not stated)	–
CC(=O)O[C@@H]1C[C@@]2(C)[C@H](c3ccoc3)C[C@H]3O[C@]32[C@]2(C)C(=O)C(=O)C3C(C)(C)C(=O)C=C[C@]3(C)C12 (some centres not stated)	-83
NCCc1n[nH]c(=O)n1C1CCCCC1	–
Cc1ccc(NC(=O)c2c(O)c3cccnc3n(Cc3ccccc3)c2=O)cc1	–
CCN1C[C@H]2[C@H](OC)CCN(C(=O)COc3ccccc3OC)[C@H]2C1	–
COc1ccc(C)cc1NC(=O)c1c(O)c2cccnc2n(Cc2ccccc2)c1=O	–
CN(C)C(=O)CN1CC2CONC2C1 (configuration not stated)	–
Cn1cc(C(=O)C(=O)N[C@H]2CN3CCC2CC3)c2ccccc21	-80!
CN(C)c1ccc(-c2nccn2CCc2cnc[nH]2)cn1	–
COC(=O)c1cc(N2C[C@@H](c3ccc(OC)cc3)[C@@H]3[C@H]2C2CCN3CC2)ncn1	–
CCC(=O)O[C@H]1CCC2C3CCC4=CC(=O)CC[C@]4(C)C3CC[C@@]21C (some centres not stated)	-84.3
Cc1noc(C)c1CN1CC2CC(C1)N(CCO)C2 (configuration not stated)	–
O=C(Nc1ccc(Cl)cc1)c1cc2cccnc2n(Cc2ccc(F)cc2)c1=O	–
Cc1ccc(CNC(=O)c2cc3cccnc3n(Cc3ccc(F)cc3)c2=O)cc1	–
CC1(C)C(=O)[C@@H]2O[C@@H]2[C@@]2(C)C1C[C@@H](O)[C@]1(C)C2CC[C@@]2(C)[C@H](c3ccoc3)OC(=O)C3OC321 (some centres not stated)	–
CCCCCCC(=O)O[C@H]1CC[C@H]2[C@@H]3CCC4=CC(=O)CC[C@]4(C)[C@H]3CC[C@]12C	-74.6
COc1ccccc1NC(=O)c1cc2cccnc2n(Cc2ccc(F)cc2)c1=O	–
CC1Oc2ccc(S(=O)(=O)N3CC4CC(C3)c3cccc(=O)n3C4)cc2NC1=O (configuration not stated)	–
c1cncc(COC[C@@]23COC[C@@H]2CN(Cc2ccco2)C3)c1	–
O=C(NCCC(c1ccccc1)c1ccccc1)c1cc2cccnc2n(Cc2ccccc2)c1=O	–
Cc1noc(C)c1CN1CCO[C@H]2CN(Cc3cccs3)C[C@@H]21	–
C=CCN1CCN(c2ncc(F)cn2)Cc2ccc(C)nc21	–
CCOCC12CCCOC1CCN(Cc1c(C)noc1C)C2 (configuration not stated)	–
Cc1cccc(CN2CC[C@H]3CO[C@H](CNS(C)(=O)=O)[C@@H]3C2)n1	–
CCN(CC)CCOC1CCC2(C)C(=CCC3C4CCC(=O)C4(C)CCC32)C1 (configuration not stated)	–
SMILES	Tgondii IFNg
COc1ccc(N2C(=O)NC(=O)C3(Cc4cccc(F)c4N4CCC(c5ccccc5)CC43)C2=O)cc1 (configuration not stated)	-99
C[C@@H]1O[C@@H](O[C@H]2C[C@@H](O)[C@]3(CO)[C@H]4[C@H](O)C[C@]5(C)[C@@H](C6COC(=O)C6)CC[C@]5(O)[C@@H]4CC[C@]3(O)C2)[C@H](O)[C@H](O)[C@H]1O (some centres not stated)	-99.1
C[C@]12CCC(=O)C=C1CC[C@@H]1[C@@H]2CC[C@]2(C)C(=O)CC[C@@H]12	–
COc1ccccc1CNC(=O)c1cc2cccnc2n(Cc2ccc(F)cc2)c1=O	–
CN(Cc1ccccn1)C(=O)C1C2CCC1CN(CC(=O)O)C2 (configuration not stated)	–
O=C(NCc1cccc(OC(F)F)c1)c1cn(CC2CCCNC2)nn1 (configuration not stated)	–
CCOC1CC2(CCN(CC(=O)O)CC2)c2cc(OC)ccc21 (configuration not stated)	–
C=CCN1CC[C@@H]2[C@@H]1CCN2Cc1csc(C)n1	–
COc1ccc(C)cc1NC(=O)c1cc2cccnc2n(Cc2ccccc2)c1=O	–
O=C(N[C@H]1CN2CCC1CC2)c1ccc(Cl)cc1	–
CCC(C)N1CCC2(CC1)C(=O)N(c1cncnc1)c1ccccc12 (configuration not stated)	–
c1cncc(N2CCOCC3(CCCN(Cc4ccoc4)C3)C2)c1 (configuration not stated)	–
COc1ccccc1CNC(=O)c1cc2cccnc2n(Cc2ccccc2F)c1=O	–
CN(C)CCN1CCN(CC2CC2)c2ncccc2C1	–
O=C(Nc1ccccc1Cl)c1c(O)c2cccnc2n(Cc2ccccc2)c1=O	–
Cc1cccc(NC(=O)c2c(O)c3cccnc3n(Cc3ccccc3)c2=O)c1C	–
O=C(NCc1c(F)cccc1F)c1cc2cccnc2n(Cc2ccc(Cl)cc2)c1=O	–
CNC(=O)[C@@H]1COC[C@@H]2CN(Cc3ccncc3)C[C@@H]21	–
c1ccc(CN2CC[C@H]3[C@@H]2CCN3Cc2cccs2)nc1	–
Cc1noc(C)c1CN1CCC2(CC1)C(=O)N(c1ccoc1)c1ccccc12	–
O=C(NCc1ccc(Cl)cc1)c1cc2cccnc2n(Cc2ccccc2F)c1=O	–
O=C(Nc1ccc(Br)cc1)c1cc2cccnc2n(Cc2ccccc2)c1=O	–
CC1OC(OC2CC(O)C3(CO)C4C(O)CC5(C)C(C6=CC(=O)OC6)CCC5(O)C4CCC3(O)C2)C(O)C(O)C1O (configuration not stated)	-80.7
C[N+]1(C)CCc2cc3c(cc2[C@H]1C1OC(=O)c2c1ccc1c2OCO1)OCO3 (some centres not stated)	–
O=C(NCc1ccccc1Cl)c1cc2cccnc2n(Cc2ccccc2)c1=O	–
SMILES	Tgondii IFNg
O=C(NCCC(c1ccccc1)c1ccccc1)c1cc2cccnc2n(Cc2ccc(F)cc2)c1=O	-83
CCCn1c(C)c(C(=O)c2cccc3ccccc23)c2ccccc21	–
O=C(NCc1cc(F)cc(F)c1)c1c(O)c2cccnc2n(Cc2ccccc2)c1=O	-103
Cc1ccc(C(=O)CN2C(=O)CN=C(c3ccc(C)cc3)c3c2sc2c3CCCC2)cc1	–
O=C(NCc1ccc(F)cc1)c1c(O)c2cccnc2n(Cc2ccccc2)c1=O	-99
O=C1NCCN(CC2CC2)C12CCN(Cc1cccnc1)CC2	–
O=C(NCc1cccc(Cl)c1)c1c(O)c2cccnc2n(Cc2ccccc2)c1=O	-107
CC(NC(=O)c1cc2cccnc2n(Cc2ccc(Cl)cc2)c1=O)c1ccccc1 (configuration not stated)	–
COc1ccc2c(c1)C1(CCN(C(=O)c3cnoc3C)CC1)CC2CC(=O)O (configuration not stated)	–
Cn1cccc1CN1C[C@H]2CN(Cc3cccnc3)C[C@H]2C1	–
Cc1cc(C)cc(NC(=O)c2cc3cccnc3n(Cc3ccccc3F)c2=O)c1	–
CN(C)C(=O)CN1CCC2C1CC(=O)N2Cc1cccnc1 (configuration not stated)	–
CC(C)CCNC(=O)c1cc2cccnc2n(Cc2ccc(F)cc2)c1=O	–
Fc1ccc(C(OCCN2CCCC2)c2ccc(Br)cc2)cc1 (configuration not stated)	–
Fc1ccc(C(OCCN2CCN(CCCc3ccccc3)CC2)c2ccc(F)cc2)cc1	–
Cn1cccc1C(=O)NC[C@H]1OC[C@H]2CCNC[C@@H]21	–
Cc1cccc(NC(=O)c2c(O)c3cccnc3n(Cc3ccccc3)c2=O)c1	–
O=C(Nc1ccc(F)cc1Cl)c1c(O)c2cccnc2n(Cc2ccccc2)c1=O	–
CC(C)(NC(=O)c1cccs1)C(=O)NCCc1cnc[nH]1	–
O=C(c1cccs1)N1CCN2CC(OCc3cccnc3)CC2C1 (configuration not stated)	–
CCN(CC)C(=O)C1=NOC2(CCNC2)C1 (configuration not stated)	–
CC(=O)OC1CC[C@@]2(C)C(CCC3C2CC[C@]2(C)C(C4=CC(=O)OC4)C(OC(C)=O)CC32O)C1 (some centres not stated)	-79.6
Cc1cc(C)c(NC(=O)c2cc3cccnc3n(Cc3ccccc3)c2=O)c(C)c1	–
CN(C)[C@@H]1CN(C(=O)Cc2ccsc2)[C@H]2COC[C@@H]12	–
CCOC(C(=O)OCCCN1CCCCCC1)(c1ccccc1)c1ccccc1	-79.7
O=C(NCc1ccc(F)cc1)c1cc2cccnc2n(Cc2ccc(Cl)cc2)c1=O	–
